CHX counter – affects cycloheximide protein synthesis inhibition readout, counter-screen | cell reporter, cycloheximide protein synthesis inhibition counterscreen | max response, % | 300,000 compounds, 12% hits; in the data active means max response mostly above about 13%, no sharp cut-off; inactive means mostly below about 14%; further: read at 38.3 µM for the half of the compounds with a filed dose; 0% is about no effect
SARS PLP yeast – blocks SARS-CoV papain-like protease in a yeast assay; 330,000 compounds, 0.19% hits; S. cerevisiae expressing SARS-CoV PLpro, growth rescue; Potency, µM (series often up to 32.9 µM), without a hit: top-dose activity, positive = growth rescue, actives largely listed as activators; further: potency means the concentration at half of the fitted maximal effect; 0% is about no effect; nearly all actives have a fitted effect of over 55% in size
Pf growth 48h – P. falciparum growth inhibition at 48 hours (one generation); 310,000 compounds, 5.9% hits; P. falciparum luciferase growth in erythrocytes, 48 h; Potency, µM (top dose mostly 28.7 µM), inactives show top-dose activity change, negative = inhibition, hits mostly inhibitors; active means well fitted inhibition curve with a large enough effect; inconclusive means small, poorly fitted or top-dose-only effect, or another doubt; inactive means no such curve, though single readings can be large or run the other way; further: potency means the concentration at half of the fitted maximal effect; on the % scale 0 is the no-effect control and ±100 the full control effect
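Luciferase-expressing parasites in RBCs, 2% Hct / 0.1% parasitemia final; RPMI 1640 + 0.5% Albumax; 37 C, 5% CO2, one generation; luminescence read-out, lower signal = inhibition.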
Pf growth 96h – inhibits malaria parasite growth, 96 h. AID 504834. Potency, µM (doses to about 28.7 µM), inactives show at the highest dose activity change, negative = inhibition, hits mostly inhibitors. 320,000 compounds, 6.9% hits. P. falciparum luciferase reporter growth, 96 h; active means well fitted inhibition curve with a large enough effect; inconclusive means small, poorly fitted or top-dose-only effect, or another doubt; inactive means no such curve, though single readings can be large or run the other way; further: potency means the concentration at half of the fitted maximal effect; on the % scale 0 is the no-effect control and ±100 the full control effect
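Readout is luminescence from an integrated firefly luciferase in P. falciparum. Red cells, 2% hematocrit and 0.05% parasitemia final, were cultured with compound through two parasite generations (96 hours) at 37 C, 5% CO2.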
Shiga inhibitor – Shiga toxin inhibition. Vero cells, Shiga toxin protein synthesis inhibition reporter. inhibition, % at 38.7 µM. 290,000 compounds, 9.2% hits. AID 2315; in the data active means inhibition mostly above about 28%, no sharp cut-off; inactive means mostly below about 43%; further: 0% is about no effect
NS1 inh – influenza NS1 inhibition | Potency, µM (top dose mostly 46.1 µM), without a hit: at the highest dose activity, positive = more growth | 270,000 compounds, 0.4% hits | AID 2326; further: potency means the concentration at half of the fitted maximal effect; actives are rising curves; nearly all actives have a fitted effect of over 50% in size
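Growth recovery, yeast-based: influenza A NS1 expressed in S. cerevisiae causes slow growth, and suppressors are detected by OD600. The parent strain without NS1 is used as positive control.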
NS1 inh valid – influenza NS1 function inhibition validation; 1,400 tested, under 10 active; shares compounds with NS1 inh; influenza NS1 function cell assay, 15-point titration; activity change, negative = inhibition, % at 32.9 µM; further: 0% is about no effect
Flu PR8 replic – reduces influenza A/PR/8/34 replication in MDCK cells; 95 compounds, 30% hits; shares compounds with NS1 inh; MDCK infected influenza A/PR/8/34, virus titer TCID50; stronger effect = lower value; virus titer (log TCID50), log10 TCID50 at 5 µM; call rule not given here
Numbers without * were called inactive; [ ] = dose if it differs, or a comment. A selection: hits, their analogues and other compounds. The true share with any hit is near 21%. Unless noted, the call rests on the fitted dose curve.

Screening CCC1CCCCN1CCCNC(=O)CN1C(=O)CSc2ccc(S(=O)(=O)N3CCC(C)CC3)cc21 (stereo not drawn) returned CHX counter -5.7, SARS PLP yeast 17.4%, Pf growth 48h 0.0%, Pf growth 96h 24.6%, Shiga inhibitor -4.5, NS1 inh 1.78µM* and NS1 inh valid -4.7.
`O=C(Nc1nnc(S(=O)(=O)N2CCN(c3ccc(F)cc3)CC2)s1)c1ccccc1` gave CHX counter -0.5, SARS PLP yeast 12.7%, Pf growth 48h 40.8%, Pf growth 96h 106.0%, Shiga inhibitor 32.3, NS1 inh 2.24µM* and NS1 inh valid -20.8.
Screening COc1ccc(-c2cc(C(=O)N3CCN(c4ccccc4OC)CC3)no2)cc1 returned CHX counter -4.9, SARS PLP yeast 10.0%, Pf growth 48h -9.0%, Pf growth 96h inconclusive, Shiga inhibitor -7.7 and NS1 inh 4.2%.
For Cc1[nH][nH]c(=O)c1C(c1c(C)[nH][nH]c1=O)c1cn(Cc2cccc3ccccc23)c2ccccc12 the results were CHX counter -2.6, SARS PLP yeast -9.8%, Pf growth 48h inconclusive, Pf growth 96h inconclusive, Shiga inhibitor -8.1, NS1 inh 12.6µM* and NS1 inh valid -11.1.
Screening Cc1c(OC(C)C(=O)N[C@H](C(=O)O)c2ccccc2)ccc2c3c(c(=O)oc12)CCCC3 (stereo partly drawn) returned CHX counter -2.2, SARS PLP yeast -3.5%, Pf growth 48h inconclusive, Pf growth 96h inconclusive, Shiga inhibitor -5.9, NS1 inh 10µM* and NS1 inh valid -5.4.
`COc1ccc(S(N)(=O)=O)cc1C(=O)OCCCOc1ccc(F)cc1` gave CHX counter -4.3, SARS PLP yeast -1.8%, Pf growth 48h -16.2%[0.00184 µM], Pf growth 96h 4.1%, Shiga inhibitor -6.7 and NS1 inh 6.1%.
CNC(=S)N1N=C(c2ccc(Br)cc2)CC1c1ccc(OC)cc1 (stereo not drawn) was read as CHX counter 7.6, SARS PLP yeast -0.5%, Pf growth 48h -26.9%, Pf growth 96h 10.4µM*, Shiga inhibitor 19.3, NS1 inh 22.4µM* and NS1 inh valid -32.4.
Screening O=C(O)c1cc(-c2cccc(Cl)c2)nc2nc(N3CCCCC3)sc12 returned CHX counter -3.2, SARS PLP yeast 4.3%, Pf growth 48h -16.9%, Pf growth 96h -25.1%, Shiga inhibitor 9.2 and NS1 inh inconclusive.
Screening COCCNC(=O)C(=O)Nc1cc2c3c(c1)C(C)C(=O)N3CCC2 (stereo not drawn) returned CHX counter -5.1, SARS PLP yeast 0.4%, Pf growth 48h 34.0%, Pf growth 96h 104.4%, Shiga inhibitor 16.5 and NS1 inh 5.1%.
CCCC(=O)Nc1cccc2c1CCCC2 was read as CHX counter 5.0, SARS PLP yeast -2.1%, Pf growth 48h 12.3%, Pf growth 96h inconclusive, Shiga inhibitor -10.1, NS1 inh 5.62µM* and NS1 inh valid 12.0.
COc1ccc2[nH]c(C(=O)NCc3ccccc3)cc2c1 was read as CHX counter 8.1, SARS PLP yeast -0.2%, Pf growth 48h -25.7%, Pf growth 96h -21.1%, Shiga inhibitor 33.7 and NS1 inh -1.2%.
For CCOC(=O)NN1C(=O)c2ccccc2NC1c1cccs1 (stereo not drawn) the results were CHX counter 0.9, SARS PLP yeast 0.2%, Pf growth 48h 39.9%, Pf growth 96h 11.9%, Shiga inhibitor -3.9 and NS1 inh 2.1%.
For CCCCNc1c(-c2cccc(-c3ccc(OC)cc3)c2)nc2cc(C)ccn12 the results were SARS PLP yeast -3.4%.
`O=C(Nc1nc2c(Br)cc(Br)cc2c(=O)s1)c1ccco1` gave CHX counter -0.8, SARS PLP yeast -2.2%, Pf growth 48h 4.9%, Pf growth 96h 15.8%, Shiga inhibitor -1.7 and NS1 inh -4.3%.
`CN(C)c1ccc(C(CNC(=O)c2ccccc2)c2c[nH]c3ccccc23)cc1` (stereo not drawn) gave CHX counter -4.0, SARS PLP yeast 2.2%, Pf growth 48h inconclusive, Pf growth 96h inconclusive, Shiga inhibitor 35.6, NS1 inh 12.6µM* and NS1 inh valid inconclusive.
For CC1(C)CC(=O)C(CC(=O)NC2CCCc3ccccc32)C(=O)C1 (stereo not drawn) the results were CHX counter -1.8, SARS PLP yeast -0.9%, Pf growth 48h -2.9%, Pf growth 96h 12.6% and Shiga inhibitor 15.7.
Screening COc1cc(/C=C\C(=O)NCc2ccc3[nH]c(C)cc3c2)cc(OC)c1OC returned CHX counter -2.4, SARS PLP yeast 8.5%, Pf growth 48h 11.7µM*, Pf growth 96h 13.1µM*, Shiga inhibitor -2.3, NS1 inh 1.26µM* and NS1 inh valid 20.8.
COc1cccc(/C=N/NC(=O)c2ccc(N3CCCC3=O)cc2)c1 was read as CHX counter 10.9, SARS PLP yeast 1.2%, Pf growth 48h inconclusive, Pf growth 96h -1.4%, Shiga inhibitor 22.2 and NS1 inh -0.7%.
`CC(C)OC(=O)/C(=C\c1ccc2c(c1)c1ccccc1n2C)NC(=O)c1ccccc1` gave CHX counter 29.3*, SARS PLP yeast 8.4%, Pf growth 48h 4.15µM*, Pf growth 96h 22.7%, Shiga inhibitor 67.0*, NS1 inh 10µM* and NS1 inh valid 6.7.
CCOc1ccc(N(CC(=O)NCc2ccco2)C(=O)CCC(=O)Nc2ccccn2)cc1 was read as CHX counter 1.3, SARS PLP yeast 7.6%, Pf growth 48h inconclusive, Pf growth 96h -28.3%, Shiga inhibitor -2.7 and NS1 inh 5.1%.
For COc1ccc2[nH]c3c(c2c1)CCNC3 the results were SARS PLP yeast 7.0%, Pf growth 48h 5.1%, Pf growth 96h 42.0%, NS1 inh 17.8µM* and NS1 inh valid 12.7.
`Cc1cnc(C(=O)OCC(=O)NC(=O)NC(C)C)cn1` gave CHX counter -2.8, SARS PLP yeast -0.7%, Pf growth 48h -8.1%, Pf growth 96h 20.2%, Shiga inhibitor -37.3, NS1 inh 1.41µM* and NS1 inh valid -3.3.
`O=C(Nc1ccccc1N1CCN(c2ccc(F)cc2)CC1)c1ccccc1` gave CHX counter 5.4, SARS PLP yeast -4.8%, Pf growth 48h inconclusive, Shiga inhibitor 12.1, NS1 inh inconclusive and NS1 inh valid -27.0.
For N/N=c1\sc2ccccc2n1-c1ccccc1 the results were CHX counter -1.1, SARS PLP yeast -10.5%, Pf growth 48h 6.2%, Pf growth 96h 4.0%, Shiga inhibitor -14.8, NS1 inh 11.2µM*, NS1 inh valid 24.6 and Flu PR8 replic 8.
